# VACV Venus inh – qHTS for Stage-Specific Inhibitors of Vaccinia Orthopoxvirus: Venus Reporter Primary qHTS | Vaccinia virus Venus reporter expression, fluorescence | Potency, µM (doses to about 36.5 µM), for the others: at the top dose activity change, negative = inhibition, hits mostly inhibitors | 0.46% of 330,000 active; calls by dose curve; tested in A549 cells; also: potency is read from the fitted curve at half-maximal effect; nearly all actives have a fitted effect of over 30% in size
# HCMV antiviral – qHTS Assay for inhibitors of the human cytomegalovirus (HCMV); HFF cells, HCMV-luciferase reporter, 72 h; stronger effect = lower value; activity change, negative = inhibition, % at 57.5 µM; 4.5% of 410,000 active; AID 1259415, 2018; in the data active = activity change below about -60%; inconclusive = no clear call, values can overlap the other calls; inactive = above about -39%
#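 Cell-based, HFFs, 1000 cells/well, 16 h 37C; cpds in DMSO + HCMV-luc, MOI 1 PFU/cell; 72 h 37C; OneGlo luminescence after 5 min RT; norm. to buffer vs Salinomycin 10uM.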
# VACV mCherry inh – qHTS for Stage-Specific Inhibitors of Vaccinia Orthopoxvirus: mCherry Reporter Primary qHTS; 0.63% of 310,000 active; Vaccinia virus mCherry reporter infection, fluorescence; Potency, µM (top dose mostly 36.5 µM), inactives show at the top dose activity change, negative = inhibition, usual class: inhibitors; calls by dose curve; tested in A549 cells; also: potency is read from the fitted curve at half-maximal effect; nearly all actives have a fitted effect of over 35% in size
# HCV inh – qHTS Assay for Inhibitors of Hepatitis C Virus (HCV); Huh7.5.1 HCVcc-Cre infection, luciferase reporter, 44 h; 3.4% of 340,000 active; Potency, µM (top dose mostly 41.8 µM), inactives show at the highest dose activity change, negative = inhibition, most hits filed as inhibitors; active = well fitted inhibition curve with a large enough effect; inconclusive = small, poorly fitted or top-dose-only effect, or another doubt; inactive = no such curve, though single readings can be large or run the other way; also: potency is read from the fitted curve at half-maximal effect
#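 Compounds are dispensed onto cells plated 4 h earlier at 1,000 per well, with HCVcc-Cre virus (about 0.5 moi) added next. Following 44 h of culture, luminescent signal is measured for 15 sec after 15 min with substrate at room temperature.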
# FMDV antiviral – High Throughput Screening for Foot and Mouth Disease Virus Antivirals. Potency, µM (series often up to 57.9 µM), without a hit: at the top dose activity change, negative = inhibition, usual class: inhibitors. AID 1159524, 2015. 1.2% of 410,000 active. FMDV antiviral cell-based qHTS; calls by dose curve; tested in HEK293T cells; also: read-out not given here; potency is read from the fitted curve at half-maximal effect; nearly all actives have a fitted effect of over 45% in size
# * = called active by the depositor; i = inactive; ? = inconclusive; . = no result shown. Shown are actives, neighbours in structure and some others; about 7.3% of the full set was active somewhere. % is scaled to controls: 0 for no effect and ±100 for the full control effect.
SMILES,VACV Venus inh,HCMV antiviral,VACV mCherry inh,HCV inh,FMDV antiviral
CN(C)CC(O)CN1C(=O)N(CN2C(=O)N(CC(O)CN(C)C)C(=O)C2(C)C)C(C)(C)C1=O (stereo unspecified),-2%,-62*,6%,4%,7%
O=C(CSc1cccc(C(F)(F)F)c1)NCc1ccccc1,-12%,-73*,-9%,3%,-11%
O=C(Cc1ccsc1)Nc1ccc(S(=O)(=O)C(F)F)cc1,?,25,10µM*,5%,17%
O=C1C(n2cccc2)c2ccccc2N1Cc1ccc(C(F)(F)F)cc1 (stereo unspecified),.,23,.,.,.
CCOc1ccc(NC(=O)c2ccc(-c3csc(C)n3)cc2)cc1,-18%,16,-14%,?,-20%
Cc1nc(-c2ccccn2)nc(SCC(=O)c2ccc(F)cc2)c1Cl,.,?,.,?,-19%
NS(=O)(=O)c1ccc(CCNc2ccc(C(F)(F)F)cn2)cc1,-4%,-77*,-6%,15%,-9%
COc1ccccc1N1CCN(C(=O)c2cc3c(=O)n(Cc4ccco4)ccc3nc2C)CC1,-4%,-28,-2%,.,-5%
O=C1c2c(O)ccc(O)c2C(=O)c2c(NCCNCCO)ccc(NCCNCCO)c21,10µM*,-98*,?,1.1µM*,?
CC(C)N1CCc2c(sc(NC(=O)c3ccc4ccccc4c3)c2C(N)=O)C1,.,-7,.,8.9µM*,-4%
CCOC(=O)c1cccn1C1C(=O)N(Cc2ccc(C(F)(F)F)cc2)c2ccc(OC)cc21 (stereo unspecified),.,-9,.,.,.
CN(C)c1ccc(NC(=O)CSc2nc(N)c(C(=O)Nc3ccc(N(C)C)cc3)s2)cc1,4µM*,?,4µM*,10µM*,?
N#C/C(=C\c1cccnc1)C(=O)Nc1ccc(C(=O)O)cc1,4%,27,i,12%,33%
COC(=O)c1ccc(C(=O)Nc2nc3cc(N)c(C)cc3s2)cc1,-10%,?,-16%,-6%,5%
Cc1cc(Sc2nnc(N)s2)c2ccccc2n1,.,-108*,.,?,14µM*
CCN(CC)CCOc1ccc(/C(=C(\Cl)c2ccccc2)c2ccccc2)cc1,?,-18,?,11µM*,?
COc1cccc(/C=N/NC(=O)C(=O)N2CCCCCC2)c1O,-27%,14,13µM*,16%,38%
Cc1c2cnn(CC(=O)NCCCN3CC(C)CC(C)C3)c(=O)c2c(C)n1Cc1ccccc1Cl (stereo unspecified),?,-69*,-22%,-19%,-13%
CCN1CCN(c2ncnc3c2cnn3-c2cc(Cl)ccc2C)CC1,5%,-16,-14%,.,0%
CCOC(=O)[C@]12CCC=C1N(Cc1ccccc1)C(=O)[C@H](CC(=O)NCc1cccc(C(F)(F)F)c1)C2,-20%,-97*,6%,.,-12%
COC(=O)c1ccc(-c2ccc(OC)c([C@H]3[C@H]4C=CC[C@@H](C)[C@@H]4C(=O)N3Cc3ccccc3)c2)cc1,?,9,?,19%,-28%
C(=N\Nc1nc(N2CCCC2)nc(N2CCCC2)n1)/c1cccnc1,8%,8,i,24%,-11%
CN1OC[C@@H]2CN(C(=S)Nc3cc(C(F)(F)F)cc(C(F)(F)F)c3)[C@H](c3ccccc3Br)C[C@@H]21,.,3,.,.,.
Cc1ccc(NC(=O)CSc2nnc3[nH]c(=O)cc(-c4ccccc4)n23)cc1Cl,-17%,23,i,.,9%
COc1ccc2[nH]c(C(O)C(O)c3nc4c(OC)c(OC)ccc4[nH]3)nc2c1OC (stereo unspecified),-20%,.,-4%,.,.
SMILES,VACV Venus inh,HCMV antiviral,VACV mCherry inh,HCV inh,FMDV antiviral
Oc1cccc(-c2nc3ccccc3s2)c1,-20%,178,.,?,-44%
Cc1cc(C)nc(Nc2nc(C(N)Cc3ccccc3)cs2)n1 (stereo unspecified),?,-73*,-28%,.,13%
CN(C)c1ccc(CNC(=O)C2COc3ccccc3C2)cc1 (stereo unspecified),4%,25,3%,.,66%
Cc1ccc(NS(=O)(=O)c2cccc3cccnc23)cc1Cl,.,-94*,.,?,73%
COc1ccc(/C=C/C(=O)c2ccccc2O)cc1CN1CCOCC1,3%,.,.,?,?
COc1ccccc1Cn1cc(C(=O)c2ccc(Cl)cc2)c(=O)c2ccccc21,?,-101*,-6%,.,0%
O=c1c2sc3nc(N4CCOCC4)c4c(c3c2nnn1Cc1ccccc1)CCCC4,?,-100*,.,-6%,-11%
CCC1CCCCN1C(=O)CCS(=O)(=O)c1cc2c(cc1C)NC(=O)CO2 (stereo unspecified),2%,-11,5%,.,8%

# Compound activity deposited in PubChem BioAssay by National Center for Advancing Translational Sciences (NCATS).
